A selection: hits, their analogues and other compounds. The true share with any hit is near 2.4%.
D2 PAM-1: positive allosteric modulators of human D2 dopamine receptor | potentiation, % at 10 µM | HEK293 T-REx D2, calcium flux, EC20 dopamine potentiation | P14416 | hit rate 0.34% among 340,000;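 active = potentiation over 3 SD above the plate norm, cut at about 30% in these data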; also: 0% is about no effect
Target sequence (P14416 whole entry, looked up): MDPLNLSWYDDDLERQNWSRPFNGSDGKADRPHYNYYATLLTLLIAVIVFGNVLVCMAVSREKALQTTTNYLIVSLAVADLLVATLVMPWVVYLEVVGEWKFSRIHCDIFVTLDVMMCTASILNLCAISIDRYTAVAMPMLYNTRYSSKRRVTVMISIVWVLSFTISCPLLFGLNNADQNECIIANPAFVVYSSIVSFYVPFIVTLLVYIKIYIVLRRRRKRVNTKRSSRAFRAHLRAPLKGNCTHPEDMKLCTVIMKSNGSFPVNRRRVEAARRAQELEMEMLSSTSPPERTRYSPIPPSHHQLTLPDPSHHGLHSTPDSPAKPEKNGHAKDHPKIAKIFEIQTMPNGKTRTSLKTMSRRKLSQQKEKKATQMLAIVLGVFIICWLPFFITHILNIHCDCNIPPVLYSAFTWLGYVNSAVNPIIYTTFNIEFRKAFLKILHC
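Tetracycline-induced Hek293 Trex D2 cells, force-coupled to calcium, loaded with no-wash calcium dye. Compound added with 180 s kinetic read for agonism, then EC20 dopamine and a further 180 s read for potentiation.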
D2 ag-1: activates the human D2 dopamine receptor | activation, % at 2 µM | AID 485358 | P14416 | HEK293 T-REx D2 cells, calcium flux agonist mode | hit rate 0.53% among 340,000;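 active = activation over 3 SD above normal in the single-dose calcium agonist read, cut at about 30% in these data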; also: 0% is about no effect
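Tetracycline-induced HEK293 Trex cells with D2 receptor force-coupled to calcium signaling, plated overnight at 30 C and loaded with no-wash calcium dye. Calcium flux read kinetically for 180 s after compound addition; responses flag agonists.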
D2 PAM-2: human D2 receptor positive allosteric modulation; DiscoveRx D2 beta-arrestin cells, luminescence, 90 min; 100% = 57 uM dopamine signal; potentiation, % (no concentration beside the values); P14416; hit rate 0.23% among 360,000; in the data active = potentiation above about 50%
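PathHunter beta-arrestin assay in DiscoveRx D2 cells. Compounds were added with an EC20 of dopamine (50 nM final) for 90 min at 37 deg C. Luminescence was read 1 h after detection reagent, with 57 uM dopamine as the EC100 control.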
D2 antag: antagonists of human D2 dopamine receptor; HEK293 TREx D2 cells, calcium flux, dopamine EC80; hit rate 2% among 340,000; inhibition, % at 10 µM; AID 485344; P14416; in the data active = inhibition above about 30%; inactive = below that, where a call was filed; also: 0% is about no effect
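Calcium mobilization kinetics were recorded at 1 s intervals in tetracycline-induced HEK293 T-REx D2 cells, first for 180 s after compound addition and then 180 s after EC80 dopamine.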
D2 ag-2: activates the human D2 dopamine receptor; DiscoveRx PathHunter D2 beta-arrestin, luminescence, 90 min; 100% = 57 uM dopamine signal; activation, % (no concentration beside the values); hit rate 0.084% among 360,000; in the data active = activation above about 40%
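Agonist mode: compounds alone added to overnight-plated D2 PathHunter cells for 90 min at 37 C, with 57 uM final dopamine (EC100) defining full response. Beta-arrestin recruitment detected by chemiluminescent reagent, read after 1 h at ambient temperature.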
* = called active by the depositor; ? = inconclusive; / = no result shown; ! = not active in a repeat.

SMILES	D2 PAM-1	D2 ag-1	D2 PAM-2	D2 antag	D2 ag-2
Cc1ccc(C)c(SCC(=O)NC(=O)NC2CCCC2)c1	-2	1	0	22	-2
COC(=O)C1Sc2[nH]c(=O)sc2C2c3ccccc3OC(=O)C12 (stereo not drawn)	23	0	-9	-5	2
CS(=O)(=O)Nc1nc2n(n1)C(c1ccccc1)C=C(c1ccc(Br)cc1)N2 (stereo not drawn)	-6	2	75*	-5	?
Cc1cc(=O)[nH]c(-n2nc(C)cc2C)n1	-3	1	0	44*	-1
CCC(Sc1nnc(C)n2c1cc1sccc12)C(=O)Nc1ccccc1F (stereo not drawn)	/	0	/	/	/
COc1cc(O)cc2cc3c(c(O)c12)C(=O)CC(C)(O)O3 (stereo not drawn)	6	0	20	37*	4
Cn1nnc(NC(=O)CSc2nnnn2-c2ccc(F)cc2)n1	/	/	-3	/	0
COc1ccc(CCNc2c(C)c(C)nc3ncnn23)cc1	43*	1	-1	-19	0
O=C(NCc1ccccc1C(F)(F)F)C1CC(c2cccc(F)c2)=NO1 (stereo not drawn)	12	1	-10	42*	-3
c1cc(CNc2ccc3c(c2)OCCO3)ccn1	31*	2	15	-7	0
C=CCC(CC=C)(CNC(=O)C(=O)Nc1ccc(C)cc1)c1ccccc1	2	/	/	/	/
COC(=O)Nc1ccc2c(c1)N(C(=O)CCCl)c1ccccc1S2	-3	0	6	11	5
N/C(=N\OC(=O)c1cccc(F)c1)c1cccc([N+](=O)[O-])c1	/	/	85*	/	?
Cc1cc(C)c(C#N)c(SCc2ccccc2C)n1	11	-2	-7	34*	-1
Cc1ccc(CSc2nc(N)cc(=O)[nH]2)cc1	-9	1	-11	30*	-2
O=C(NCC(c1ccco1)S(=O)(=O)c1cccs1)c1ccc(F)c(F)c1 (stereo not drawn)	0	0	/	/	/
CO[C@H]1O[C@H](CBr)[C@@H](OC(=O)c2ccccc2)[C@H](O)[C@H]1O	/	/	-3	/	-2
COCCNC(=S)NC1CC2CCC(C1)N2Cc1ccccc1 (stereo not drawn)	-30	0	-26	9	-3
C/C(Cn1nnc([N+](=O)[O-])n1)=N\NC(=O)c1ccccc1	2	1	59*	-7	7
CCC(CC)C(=O)Nc1nnc(SCc2cc(=O)c3ccccc3[nH]2)s1	18	1	/	/	/
COC1=C/C(=C/c2c(O)c(C#N)c3ccccn23)C=CC1=O	-3	2	-7	33*	-2
CC(C)N1CCc2c(sc(NC(=O)Cc3ccccc3)c2C(N)=O)C1	-20	0	-14	40*	-1
CCOc1ccc(-c2nc(-c3ccccc3C)no2)cc1	/	1	/	53*	/
Cc1cc(C)c(NC(=O)CN2C(=O)NC(CCc3ccccc3)C2=O)c(C)c1 (stereo not drawn)	-8	1	-3	32*	-3
CC(C)OCCCNC(=O)c1ccc2c(c1)NC(=O)c1ccccc1S2	37*!	-1	-1	-17	2
SMILES	D2 PAM-1	D2 ag-1	D2 PAM-2	D2 antag	D2 ag-2
Cc1cc(Nc2cccc([N+](=O)[O-])c2)n2c(nc3ccccc32)c1C#N	8	4	16	35*	-1
CCOC(=O)C1CCN(C(=O)CN(c2ccc3c(c2)OCO3)S(C)(=O)=O)CC1	1	1	-16	45*	-2
CCCSc1nc(=S)n(Cc2ccccc2)c(C)c1C(C)=O	-8	-1	-4	43*	6
O=C(O)c1ccccc1NS(=O)(=O)c1ccc2ccccc2c1	32*	-2	13	2	-2
Cc1sc2nc(CSC(C)C(=O)Nc3ccc(C#N)cc3)[nH]c(=O)c2c1C (stereo not drawn)	0	0	-13	-5	-5
CCCC(c1nnnn1C(C)(C)CC)N(Cc1ccco1)Cc1cc2ccc(OC)cc2[nH]c1=O (stereo not drawn)	36*	0	-13	-4	-3
Cc1ccc(Cn2c(=N)c(C(=O)NCc3ccco3)cc3c(=O)n4ccccc4nc32)cc1	-25	-1	-43	83*	-3
COc1cccc(CC(=O)Nc2cc(S(=O)(=O)N3CCOCC3)ccc2N2CCN(C)CC2)c1	-4	0	-11	-6	-6
COc1cccc(NC(=O)CN(C)C(=O)c2cccc(NS(=O)(=O)c3ccc(Br)cc3)c2)c1	/	/	-3	/	-1
CC(=O)NCCNC(=O)C1(C)Cc2c(-c3cccc(C(F)(F)F)c3)ccnc2O1 (stereo not drawn)	/	/	1	/	-2
O=c1[nH]c(=S)[nH]c2c1C(c1ccc(Br)cc1)c1c([nH]c(=S)[nH]c1=O)O2	3	/	-19	/	-2
O=[N+]([O-])c1ccc(N2CCN(Cc3cccc([N+](=O)[O-])c3)CC2)cc1	-10	2	-5	-1	-4
Cc1ccc(CN2CCN(/N=C/c3cccn3C)CC2)c(C)c1	-5	0	-20	51*	-2
O=C(CCCN1C(=O)/C(=C\c2cccs2)SC1=S)Nc1ccc(C(=O)O)cc1	/	/	-3	/	-3
COc1ccc(C)cc1NC(=O)CSc1nc(=O)n(Cc2ccncc2)c2c1CCC2	-2	0	/	/	/
Cc1noc(C)c1CSc1nc2ccccc2s1	/	0	-1	18	-2
CN(Cc1ccccc1)C(=O)CCn1c(=O)c2cccn2c2cccnc21	/	/	-6	/	-4
Clc1ccc(CNC2CCN(Cc3ccccc3)CC2)cc1	1	3	-13	-12	-3
Cc1ccc(-c2cc(C(=O)NC3CCCC3)no2)cc1	6	0	-6	-24	-6
COc1ccc(NC(=O)C2(c3ccc(NC(=O)c4ccc(OC)c(OC)c4)cc3)CCCC2)cc1	-3	0	-2	19	5
C=CCn1c(Sc2ccccc2)nc2c1c(=O)[nH]c(=O)n2C	1	1	-6	-11	-3
Cc1ccc(/C=C/C(=O)c2ccc([N+](=O)[O-])o2)cc1	7	1	54*	1	10
